# Screens from PubChem BioAssay.
# Hits are enriched below; roughly 4% of the tested compounds scored in any of these assays.
# 697 NFkB inh: inhibitors of the PMA/ionomycin-induced NF-kB reporter in 697 B cells; 697 B-cell NF-kB luciferase reporter, 16 h; inhibition, % at 4 µM; hit rate 0.33% among 330,000; AID 435022; in the data active = inhibition above about 35%
# Jurkat NFkB inh: inhibitors of the PMA/ionomycin-induced NF-kB reporter in Jurkat cells. AID 435003. PMA/ionomycin-induced NF-kB luciferase reporter, luminescence. hit rate 0.53% among 330,000. inhibition, % at 4 µM; in the data active = inhibition above about 50%
# Beta cell apopt: blocks beta cell apoptosis | INS-1E cytokine-induced death, ATP luminescence, 48 h; percent of positive-control rescue, neutral wells zero | protection from apoptosis, % (no concentration beside the values) | hit rate 0.8% among 300,000;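 active = Every replicate reaches about 75%, or at least half do and their mean reaches it too, limit read from the data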;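 note: 0% = cytokine-treated negative control wells and 100% = positive control rescue; higher means more ATP so stronger rescue from cytokine killing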
# Gli-Sufu antag: Gli-Sufu pathway antagonism | Sufu-KO-LIGHT fibroblasts, Gli luciferase reporter luminescence | inhibition, % at 5 µM | hit rate 0.74% among 340,000 | AID 588413;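 active = inhibition above about 55%, limit read from the data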;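 note: 0% = DMSO-treated cells and 100% = wells with medium but no cells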
# Mdm2 MdmX PPI: disrupts the human Mdm2-MdmX interaction; SaOS-2 split-luciferase Mdm2/MdmX complementation, luminescence; inhibition, % at 8 µM; hit rate 3% among 330,000; AID 485346;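 active = inhibition of at least 50% at 8 µM in the primary screen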
# Target sequence (O15151 whole entry, looked up): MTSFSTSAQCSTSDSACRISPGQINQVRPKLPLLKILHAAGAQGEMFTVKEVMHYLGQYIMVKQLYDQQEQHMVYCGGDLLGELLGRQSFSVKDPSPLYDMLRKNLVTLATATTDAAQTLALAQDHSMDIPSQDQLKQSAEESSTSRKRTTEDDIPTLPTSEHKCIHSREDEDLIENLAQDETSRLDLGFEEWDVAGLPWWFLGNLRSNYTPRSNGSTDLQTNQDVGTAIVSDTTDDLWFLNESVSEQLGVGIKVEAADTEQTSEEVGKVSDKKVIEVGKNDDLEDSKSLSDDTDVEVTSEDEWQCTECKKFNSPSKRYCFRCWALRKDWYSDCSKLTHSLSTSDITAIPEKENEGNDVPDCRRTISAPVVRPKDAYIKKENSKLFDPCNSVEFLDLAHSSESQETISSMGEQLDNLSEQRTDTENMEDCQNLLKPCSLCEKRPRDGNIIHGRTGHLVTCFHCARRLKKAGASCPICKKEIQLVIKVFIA
# Target sequence (Q00987 whole entry, looked up): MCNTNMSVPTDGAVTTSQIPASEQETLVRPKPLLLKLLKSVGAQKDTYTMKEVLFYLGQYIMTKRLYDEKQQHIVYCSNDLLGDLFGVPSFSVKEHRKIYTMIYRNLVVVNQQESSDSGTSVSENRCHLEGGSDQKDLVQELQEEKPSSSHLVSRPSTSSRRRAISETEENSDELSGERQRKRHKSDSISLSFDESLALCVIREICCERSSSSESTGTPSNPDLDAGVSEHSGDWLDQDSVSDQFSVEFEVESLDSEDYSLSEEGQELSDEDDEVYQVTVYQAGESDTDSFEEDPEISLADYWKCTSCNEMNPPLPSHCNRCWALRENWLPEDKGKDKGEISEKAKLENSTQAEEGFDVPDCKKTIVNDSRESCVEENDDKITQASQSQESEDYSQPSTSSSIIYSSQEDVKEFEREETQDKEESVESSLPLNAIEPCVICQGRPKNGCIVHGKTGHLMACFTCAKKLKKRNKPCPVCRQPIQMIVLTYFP
# Mdm2 MdmX conf: confirmation of human Mdm2/MdmX interaction inhibitors; shares compounds with Mdm2 MdmX PPI; hit rate 55% among 10,000; Mdm2-MdmX binding, luminescent assay; inhibition, % at 8 µM; in the data active = inhibition above about 40%
# FLuc counter: inhibits full-length luciferase, flagging false Mdm2/MdmX hits | AID 504607 | inhibition, % at 8 µM | SaOS-2 full-length luciferase counterscreen, luminescence | hit rate 77% among 6,200 | shares compounds with Mdm2 MdmX PPI;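 active = mean inhibition at 8 µM reaching about 37%, which flags the compound as non-specific, limit read from the data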;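 note: p53-null SaOS-2 cells with luciferase driven by a doxycycline-inducible promoter; compound on cells about two nights before reading with doxycycline added after day one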
# Numbers without * were called inactive; nt = no result given.
SMILES,697 NFkB inh,Jurkat NFkB inh,Beta cell apopt,Gli-Sufu antag,Mdm2 MdmX PPI,Mdm2 MdmX conf,others
CCOC(=O)C1(Cc2ccc(OC)cc2)CCN(C(=O)CCc2cccnc2)CC1,-30,-5,-3,-14,-3,nt,
CCOC(=O)c1cnc2c(ccc3ccccc32)c1NCCO,-6,-39,-5,-6,-10,nt,
CCCC(=O)Nc1ccc(-c2csc(N/N=C\c3ccncc3)n2)cc1,-2,-1,4,-24,65*,7,
COc1cccc(-n2nnnc2SCC(=O)Nc2ccc3c(c2)OCCO3)c1,19,5,-3,3,79*,28,
COc1ccc(NC(=O)c2cc3c(CO)cnc(C)c3oc2=Nc2cccc(F)c2)c(OC)c1,-8,10,7,-10,72*,74*,FLuc counter=28
COc1cc(C2CC(=O)Oc3cc4c(cc32)OCO4)cc(OC)c1OC (centres undefined),-5,nt,nt,-9,11,nt,
Cc1nc2c3ccccc3n(CCN3CCCCC3)c2s1,15,11,7,nt,8,nt,
COC(=O)c1[nH]c2ccc(Br)cc2c1NC(=O)C(C)N1CCN(C2CCCCC2)CC1 (centres undefined),26,42,-13,12,96*,34,FLuc counter=5
Nc1cccc2cc(-c3ccccc3)oc12,-47,-51,-1,-5,-40,nt,
COc1cccc(CNC(=O)C2CSC3(C)CCC(=O)N23)c1 (centres undefined),17,2,-5,-7,10,nt,
CCN(Cc1ccc(OC)c(F)c1)C(=O)CCl,25,21,-16,-24,89*,63*,FLuc counter=22
Cc1c2ccccc2nc2ccccc12,12,22,-11,0,27,nt,
CCCCN(CC)CCCNC(=O)c1cc2c(=O)n(C)c3ccccc3c2n1C,21,-71,9,16,69*,23,
COc1cc(OC)c2c(-c3ccccc3)cc(=O)oc2c1C(CCN1CCCC(C)C1)c1ccc(N(C)C)cc1 (centres undefined),2,-6,16,14,77*,18,
CCC(=O)C1CCCN(C(=O)c2ccc3nc(-c4cccc(OC)c4)oc3c2)C1 (centres undefined),-158,-90,3,-44,7,nt,
Cc1ccc([N+](=O)[O-])cc1NC(=O)Nc1cccc(F)c1,-23,18,nt,49,59*,27,
CCOc1ccc(-n2c(N)c(C(=O)NCc3ccco3)c3nc4ccccc4nc32)cc1,-9,13,-9,-17,24,nt,
Cc1cccnc1NC(=O)CCn1c(=O)oc2ccccc21,5,8,nt,2,27,nt,
C=C1CCC[C@]2(C)C[C@H]3OC(=O)C(CNC(CC)CO)[C@H]3CC12 (some centres undefined),9,21,-35,12,42,nt,
Cc1cc(C)c(S(=O)(=O)c2ccccc2)c(N2CCOCC2)n1,13,11,-7,-6,-30,nt,
Cc1ccc(NC(=O)CSc2ccc(-c3ccccn3)nn2)cc1F,3,12,6,9,53*,46*,FLuc counter=47*
COc1ccc(Cl)c2sc(NC(=O)C3=COCCO3)nc12,-11,-5,1,-14,54*,24,
CCN(Cc1ccccc1)C(c1ccncc1)c1nnnn1C(C)(C)C (centres undefined),-22,-1,nt,7,5,nt,
Cc1ccc(C2(CCNCc3ccc(N(C)C)cc3)CCOC(C(C)C)C2)cc1 (centres undefined),-16,15,19,12,93*,23,
COc1ccc(/C=C/C(=O)c2ccc([N+](=O)[O-])o2)cc1,1,8,127*,-8,100*,68*,FLuc counter=42*
SMILES,697 NFkB inh,Jurkat NFkB inh,Beta cell apopt,Gli-Sufu antag,Mdm2 MdmX PPI,Mdm2 MdmX conf,others
COC(=O)C1=C(C)N(C)C(=O)NC1c1ccccc1 (centres undefined),8,3,-2,-2,4,nt,
COC(=O)COc1ccc(S(=O)(=O)Nc2ccc3c(c2)OCO3)cc1Cl,-1,-5,-14,5,52*,29,
Nc1ncnc2oc(-c3ccco3)c(-c3ccco3)c12,-2,4,nt,-2,52*,23,
Cc1ccc(-n2ncc3c2CCCC3NC(=O)CCCN2CCCCC2=O)cc1C (centres undefined),20,5,0,0,-4,nt,
COC(=O)Cn1cnc2scc(-c3ccc(C)cc3)c2c1=O,-15,10,-4,-8,-33,nt,
COc1ccc(CN2CCN(C3CCC3)CC2CCO)c(F)c1 (centres undefined),10,6,nt,14,34,nt,
O=[N+]([O-])c1ccccc1C=NNC(=S)NN=Cc1ccccc1[N+](=O)[O-],nt,nt,nt,-33,nt,nt,
COc1cc(NS(=O)(=O)c2ccc(NC(=O)c3cccnc3)cc2)ncn1,-4,-18,2,5,20,nt,
Cn1c2ccccc2c(=O)c2c(=O)n(C3CCCCC3)c(-c3ccco3)nc21,-13,6,nt,6,80*,66*,FLuc counter=90*
COc1ccc(/C=C(\NC(=O)c2ccco2)C(=O)Nc2ccc(C(C)=O)cc2)cc1,20,-13,6,-5,-16,nt,
CC1=Nc2cc(C(=O)NCC3CCCO3)ccc2Sc2ccc(C)cc21 (centres undefined),-37,49,13,6,49,nt,
Brc1ccc(NC(c2ccccc2)c2ccncc2)cc1 (centres undefined),13,11,-3,0,-22,nt,
COc1ccc(C2c3ccc(O)cc3Oc3ncn(Cc4ccccc4)c(=N)c32)cc1OC (centres undefined),-21,10,9,6,18,nt,
CCCCCC(=O)Nc1ccc2oc(-c3cncc(Br)c3)nc2c1,-95,-106,-3,-52,58*,-9,
CCc1ccc2c(c1)C1(C(=O)N2)N2CCCC2C(C(=O)c2ccc3ccccc3c2)C12C(=O)Nc1ccccc12 (centres undefined),-39,-21,121*,-15,91*,38,FLuc counter=91*
O=C(NCc1ccc(Cl)cc1)c1cccc(NC2=NC3CS(=O)(=O)CC3S2)c1 (centres undefined),10,-4,-16,3,-24,nt,
COc1ccc(Cl)cc1/C=C/c1ccc2cccc(O)c2n1,-27,-11,24,7,50*,1,
CN1CCCC1CCNc1ccc2oc3ccccc3c(=O)c2c1 (centres undefined),-63,-130,1,-15,2,nt,
Cc1cccc(CCN2C(Nc3ccccc3)=NC[C@@H]2CC(C)C)c1,4,23,-2,20,48,nt,
Cc1ccc(-n2[nH]c(C)c(/C=N/NC(=O)c3ccc([N+](=O)[O-])cc3)c2=O)c(C)c1,2,-4,nt,nt,53*,9,
Cc1ccc2oc(=O)c3cc(C(=O)NCCCN4CC(C)CC(C)C4)sc3c2c1 (centres undefined),-3,18,6,4,50*,17,
CCc1ccc(NC(=O)C2CCCN2S(=O)(=O)c2ccc3c(c2)C(C)(C)C(=O)N3C)cc1 (centres undefined),4,4,-7,4,-12,nt,
